# Test results published in PubChem BioAssay (EPA / NIEHS).
# Results filed as inconclusive are left out. The source made the active and inactive calls. Rule for the calls: active = hit-call score of the fitted dose curve at least 0.9, where 1 is the maximum; inconclusive = response in the unintended direction; inactive = score below 0.9.
# Tests used:
# [1] = biological target: human Tyrosine Protein Kinase Receptor Tie-2 (Tie2), TEK (gene 7010) (UniProt Q02763); assay: NVS_ENZ_hTie2: NovaScreen (NVS) Enzymatic Assay for human Tyrosine Protein Kinase Receptor Tie-2 (Tie2) (AID 2283225)
# Outline: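 Recombinant human Tie2 kinase activity was read cell-free by fluorescence with electrophoretic mobility shift, 1 hour after dosing. The screen used 25 uM in duplicate, then concentration-response up to 50 uM. Signal loss was scored against DMSO.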
# [2] = biological target: rat Catechol-O-Methyl Transferase (COMT), Comt (gene 24267) (UniProt P22734); assay: NVS_ENZ_rCOMT: NovaScreen (NVS) Enzymatic Assay for rat Catechol-O-Methyl Transferase (COMT) (AID 2283235)
# Outline: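 Cell-free enzyme activity with protein extracted from rat dorsal striatum, measured by HPLC with absorbance detection. Compounds screened at 25 uM in duplicate; actives then run in concentration-response up to 50 uM, loss of signal versus DMSO.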
# [3] = test system: rat Monoamine Oxidase, MAO-A, Peripheral (MAOAP), gene 29253; assay: NVS_ENZ_rMAOAP: NovaScreen (NVS) Enzymatic Assay for rat Monoamine Oxidase, MAO-A, Peripheral (MAOAP) (AID 2283237)
# Outline: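 Rat liver mitochondrial membranes served as the MAO-A source, with enzyme activity measured by radiometric scintillation counting 1.17 hours after dosing. Loss of signal was fitted against DMSO; primary screen used 25 uM in duplicate, follow-up used concentration series.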
# [4] = test system: rat Monoamine Oxidase, MAO-A, Central (MAOAC), gene 29253; assay: NVS_ENZ_rMAOAC: NovaScreen (NVS) Enzymatic Assay for rat Monoamine Oxidase, MAO-A, Central (MAOAC) (AID 2283243);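 note: potency refers to inhibition seen as signal drop below DMSO baseline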
# Outline: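 Inhibition of rat brain-derived MAO-A was read by scintillation counting after 1.5 h exposure. Compounds screened first at 25 uM in duplicate, then in dose series if active.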
# [5] = biological target: human Vascular Endothelial Growth Factor Receptor 2 (VEGFR2), KDR (gene 3791) (UniProt P35968); assay: NVS_ENZ_hVEGFR2: NovaScreen (NVS) Enzymatic Assay for human Vascular Endothelial Growth Factor Receptor 2 (VEGFR2) (AID 2283230)
# Outline: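 Cell-free recombinant VEGFR2 kinase, fluorescent substrate with electrophoretic mobility-shift separation; read 1 h after dosing. Screened at 25 uM in duplicate, hits to concentration-response up to 50 uM; loss-of-signal versus DMSO.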
# [6] = biological target: rabbit Imidazoline 2 Central (I2C), CKB (gene 100009085) (UniProt P00567); assay: NVS_ENZ_rabI2C: NovaScreen (NVS) Enzymatic Assay for rabbit Imidazoline 2 Central (I2C) (AID 2283228)
# Outline: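 Rabbit brain membranes, cell-free; readout by filter-based scintillation counting 1.5 hours after dosing, loss of signal vs DMSO. Initial duplicate test at 25 uM, then concentration-response with 50 uM top concentration.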
# [7] = biological target: sheep Cyclooxygenase-2 (Cox2), PTGS2 (gene 443460) (UniProt P79208); assay: NVS_ENZ_oCOX2: NovaScreen (NVS) Enzymatic Assay for sheep Cyclooxygenase-2 (Cox2) (AID 2283231)
# Outline: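 Enzyme extracted from ovine placenta tested cell-free; activity read colorimetrically by absorbance 0.66 hour after dosing. Primary screen in duplicate at 25 uM; hits rerun as concentration series to 50 uM, loss of signal versus DMSO baseline.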
# [8] = biological target: rat Monoamine Oxidase, MAO-B, Central (MAOBC), Maob (gene 25750) (UniProt P19643); assay: NVS_ENZ_rMAOBC: NovaScreen (NVS) Enzymatic Assay for rat Monoamine Oxidase, MAO-B, Central (MAOBC) (AID 2283238)
# Outline: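 Rat brain tissue extract served as the cell-free MAO-B source; enzyme activity was read by scintillation counting 1.17 hours after compound addition. Loss of signal versus DMSO baseline was fitted; primary single-concentration screen at 25 uM, follow-up concentration-response up to 50 uM.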
# [9] = biological target: sheep Cyclooxygenase-1 (Cox1), PTGS1 (gene 443551) (UniProt P05979); assay: NVS_ENZ_oCOX1: NovaScreen (NVS) Enzymatic Assay for sheep Cyclooxygenase-1 (Cox1) (AID 2283239);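 note: actives reduce cyclooxygenase activity so potencies are for inhibitors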
# Outline: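 Colorimetric enzyme readout using sheep seminal-vesicle cyclooxygenase-1, measured 0.66 h post-dosing. Single-concentration duplicates at 25 uM first, then concentration series for actives, with DMSO as baseline and plate controls.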
# [10] = biological target: bovine Dopamine Receptor (DR), Non-selective Binding, DRD1 (gene 281125) (UniProt Q95136); assay: NVS_GPCR_bDR_NonSelective: NovaScreen (NVS) G Protein-Coupled Receptor Assay for bovine Dopamine Receptor (DR), Non-selective Binding (AID 2283241)
# Outline: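 Bovine striatal membranes; radioligand displacement read by filtration and scintillation counting 1 h after dosing, loss of signal vs DMSO. Screened in duplicate at 25 uM, then concentration-response for hits.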
# [11] = biological target: human Vascular Endothelial Growth Factor Receptor 3 (VEGFR3), FLT4 (gene 2324) (UniProt P35916); assay: NVS_ENZ_hVEGFR3: NovaScreen (NVS) Enzymatic Assay for human Vascular Endothelial Growth Factor Receptor 3 (VEGFR3) (AID 2283229)
# Outline: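 Cell-free recombinant VEGFR3 kinase reaction with fluorescent substrate, read 1 h after dosing by electrophoretic mobility shift separation of substrate and product. Single-concentration duplicate screen at 25 uM, then concentration-response up to 50 uM; loss of activity versus DMSO.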
# [12] = biological target: rat Acetylcholinesterase (AChE), Ache (gene 83817) (UniProt P37136); assay: NVS_ENZ_rAChE: NovaScreen (NVS) Enzymatic Assay for rat Acetylcholinesterase (AChE) (AID 2283233)
# Outline: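 Rat brain membrane acetylcholinesterase activity measured colorimetrically 0.33 h after compound addition, loss of signal relative to DMSO. Primary screen in duplicate at 25 uM; actives re-run as concentration-response with 50 uM top concentration.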
# [13] = biological target: rat Constitutive Nitric Oxide Synthase (CNOS), Nos1 (gene 24598) (UniProt P29476); assay: NVS_ENZ_rCNOS: NovaScreen (NVS) Enzymatic Assay for rat Constitutive Nitric Oxide Synthase (CNOS) (AID 2283236)
# Outline: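 Enzyme activity in rat brain membrane preparation, read 1 h after dosing by filter-based radiometric scintillation counting. Primary screen in duplicate at 25 uM; actives (e.g., ≥30% inhibition) then run in concentration-response up to 50 uM.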
# [14] = biological target: human SRC Proto-Oncogene, Non-receptor Tyrosine Kinase (SRC), SRC (gene 6714) (UniProt P12931); assay: NVS_ENZ_hSRC: NovaScreen (NVS) Enzymatic Assay for human SRC Proto-Oncogene, Non-receptor Tyrosine Kinase (SRC) (AID 2283223)
# Outline: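 Cell-free kinase activity assay with fluorescent substrate, product separated by electrophoretic mobility shift, read 1 h after dosing. Duplicate single point at 25 uM, then concentration-response up to 50 uM; loss of signal versus DMSO.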
# [15] = biological target: human Tropomyosin Receptor Kinase A (TRKA), NTRK1 (gene 4914) (UniProt P04629); assay: NVS_ENZ_hTrkA: NovaScreen (NVS) Enzymatic Assay for human Tropomyosin Receptor Kinase A (TRKA) (AID 2283224)
# Outline: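 Recombinant human TrkA activity read after 1 h by fluorescence with electrophoretic mobility shift separating substrate and product. Primary screen in duplicate at 25 uM; actives were rerun in concentration-response up to 50 uM. Loss of signal versus DMSO.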
# [16] = biological target: rat Adenylate Cyclase, Forskolin Stimulated, Adcy5 (gene 64532) (UniProt Q04400); assay: NVS_ENZ_rACFSKBinding: NovaScreen (NVS) Enzymatic Assay for rat Adenylate Cyclase, Forskolin Stimulated (AID 2283232)
# Outline: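 Rat forebrain membrane preparation, cell-free, read 1 h after dosing by filter-based scintillation counting. Primary screen in duplicate at 25 uM; actives (e.g. ≥30% inhibition) rerun in concentration-response up to 50 uM; fit versus DMSO.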
# [17] = biological target: Adenosine receptor A1 (Bos taurus) (UniProt P28190); assay: NVS_GPCR_bAdoR_NonSelective: NovaScreen (NVS) G Protein-Coupled Receptor Assay for bovine Adenosine Receptor (AdoR), Non-selective Binding (AID 2283244)
# Outline: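 Bovine striatal membranes, radioligand displacement binding, 1 h after dosing, filter-based scintillation counting. Screened in duplicate at 25 uM, then concentration-response up to 50 uM; loss of specific binding relative to DMSO.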
# Chain of human Vascular Endothelial Growth Factor Receptor 2 (VEGFR2), KDR (gene 3791) (P35968 whole entry, looked up): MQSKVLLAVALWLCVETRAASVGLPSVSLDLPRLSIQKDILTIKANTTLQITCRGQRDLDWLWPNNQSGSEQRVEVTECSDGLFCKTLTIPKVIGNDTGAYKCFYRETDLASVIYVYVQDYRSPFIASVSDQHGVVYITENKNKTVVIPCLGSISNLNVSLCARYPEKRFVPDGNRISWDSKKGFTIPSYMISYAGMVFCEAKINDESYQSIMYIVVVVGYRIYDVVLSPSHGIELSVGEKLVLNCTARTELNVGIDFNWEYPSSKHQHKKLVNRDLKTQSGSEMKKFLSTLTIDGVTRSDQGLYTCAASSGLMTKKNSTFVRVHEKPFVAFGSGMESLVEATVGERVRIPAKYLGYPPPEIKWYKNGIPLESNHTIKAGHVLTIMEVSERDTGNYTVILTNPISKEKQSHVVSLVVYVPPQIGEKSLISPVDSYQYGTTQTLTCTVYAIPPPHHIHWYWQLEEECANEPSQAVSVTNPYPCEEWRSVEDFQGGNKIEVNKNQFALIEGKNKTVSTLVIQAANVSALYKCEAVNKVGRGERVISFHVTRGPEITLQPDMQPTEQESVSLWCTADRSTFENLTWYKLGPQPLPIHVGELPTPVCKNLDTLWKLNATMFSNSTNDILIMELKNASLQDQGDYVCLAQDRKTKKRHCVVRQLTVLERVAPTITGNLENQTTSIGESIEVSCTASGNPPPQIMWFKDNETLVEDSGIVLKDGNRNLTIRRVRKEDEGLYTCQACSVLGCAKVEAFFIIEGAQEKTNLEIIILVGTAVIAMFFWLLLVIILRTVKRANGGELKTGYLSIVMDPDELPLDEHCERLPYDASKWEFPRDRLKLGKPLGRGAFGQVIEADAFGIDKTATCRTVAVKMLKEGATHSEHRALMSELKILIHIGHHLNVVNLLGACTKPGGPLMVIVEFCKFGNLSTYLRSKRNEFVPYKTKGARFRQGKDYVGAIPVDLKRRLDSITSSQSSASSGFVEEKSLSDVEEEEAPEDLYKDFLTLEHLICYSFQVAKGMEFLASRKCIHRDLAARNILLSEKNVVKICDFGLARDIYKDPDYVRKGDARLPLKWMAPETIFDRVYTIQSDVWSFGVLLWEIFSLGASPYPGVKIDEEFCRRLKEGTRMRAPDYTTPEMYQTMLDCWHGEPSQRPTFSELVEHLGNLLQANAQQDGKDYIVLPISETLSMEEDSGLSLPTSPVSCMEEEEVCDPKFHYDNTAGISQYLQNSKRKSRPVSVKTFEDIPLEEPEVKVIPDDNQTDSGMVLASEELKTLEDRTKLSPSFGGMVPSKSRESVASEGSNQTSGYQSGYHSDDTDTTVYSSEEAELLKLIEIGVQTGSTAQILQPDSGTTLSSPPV
# Chain of human SRC Proto-Oncogene, Non-receptor Tyrosine Kinase (SRC), SRC (gene 6714) (P12931 whole entry, looked up): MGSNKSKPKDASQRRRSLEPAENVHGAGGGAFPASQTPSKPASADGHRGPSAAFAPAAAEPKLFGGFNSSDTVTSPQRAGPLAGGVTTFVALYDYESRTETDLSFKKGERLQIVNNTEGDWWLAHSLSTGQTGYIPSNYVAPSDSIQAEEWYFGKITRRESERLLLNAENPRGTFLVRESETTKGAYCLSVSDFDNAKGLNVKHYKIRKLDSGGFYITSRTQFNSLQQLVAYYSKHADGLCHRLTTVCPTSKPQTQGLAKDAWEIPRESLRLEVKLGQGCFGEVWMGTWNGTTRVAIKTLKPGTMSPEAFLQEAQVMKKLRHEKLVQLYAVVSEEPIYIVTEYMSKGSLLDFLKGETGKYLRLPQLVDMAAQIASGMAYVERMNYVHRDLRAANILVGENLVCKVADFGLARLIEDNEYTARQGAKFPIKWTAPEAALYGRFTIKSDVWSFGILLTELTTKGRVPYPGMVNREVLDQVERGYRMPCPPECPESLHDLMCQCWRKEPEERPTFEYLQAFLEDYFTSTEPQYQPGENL
# Chain of rabbit Imidazoline 2 Central (I2C), CKB (gene 100009085) (P00567 whole entry, looked up): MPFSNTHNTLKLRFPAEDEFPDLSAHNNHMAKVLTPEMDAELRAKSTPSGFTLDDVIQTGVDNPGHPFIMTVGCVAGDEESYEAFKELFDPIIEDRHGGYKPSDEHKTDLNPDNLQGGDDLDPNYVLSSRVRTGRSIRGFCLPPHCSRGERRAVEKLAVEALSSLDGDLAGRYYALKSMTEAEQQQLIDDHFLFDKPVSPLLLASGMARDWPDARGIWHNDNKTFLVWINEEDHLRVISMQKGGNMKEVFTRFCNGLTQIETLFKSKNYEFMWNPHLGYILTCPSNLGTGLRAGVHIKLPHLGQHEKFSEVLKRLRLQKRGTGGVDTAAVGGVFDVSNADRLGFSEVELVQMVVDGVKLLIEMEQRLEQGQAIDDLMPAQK
# Chain of human Tyrosine Protein Kinase Receptor Tie-2 (Tie2), TEK (gene 7010) (Q02763 whole entry, looked up): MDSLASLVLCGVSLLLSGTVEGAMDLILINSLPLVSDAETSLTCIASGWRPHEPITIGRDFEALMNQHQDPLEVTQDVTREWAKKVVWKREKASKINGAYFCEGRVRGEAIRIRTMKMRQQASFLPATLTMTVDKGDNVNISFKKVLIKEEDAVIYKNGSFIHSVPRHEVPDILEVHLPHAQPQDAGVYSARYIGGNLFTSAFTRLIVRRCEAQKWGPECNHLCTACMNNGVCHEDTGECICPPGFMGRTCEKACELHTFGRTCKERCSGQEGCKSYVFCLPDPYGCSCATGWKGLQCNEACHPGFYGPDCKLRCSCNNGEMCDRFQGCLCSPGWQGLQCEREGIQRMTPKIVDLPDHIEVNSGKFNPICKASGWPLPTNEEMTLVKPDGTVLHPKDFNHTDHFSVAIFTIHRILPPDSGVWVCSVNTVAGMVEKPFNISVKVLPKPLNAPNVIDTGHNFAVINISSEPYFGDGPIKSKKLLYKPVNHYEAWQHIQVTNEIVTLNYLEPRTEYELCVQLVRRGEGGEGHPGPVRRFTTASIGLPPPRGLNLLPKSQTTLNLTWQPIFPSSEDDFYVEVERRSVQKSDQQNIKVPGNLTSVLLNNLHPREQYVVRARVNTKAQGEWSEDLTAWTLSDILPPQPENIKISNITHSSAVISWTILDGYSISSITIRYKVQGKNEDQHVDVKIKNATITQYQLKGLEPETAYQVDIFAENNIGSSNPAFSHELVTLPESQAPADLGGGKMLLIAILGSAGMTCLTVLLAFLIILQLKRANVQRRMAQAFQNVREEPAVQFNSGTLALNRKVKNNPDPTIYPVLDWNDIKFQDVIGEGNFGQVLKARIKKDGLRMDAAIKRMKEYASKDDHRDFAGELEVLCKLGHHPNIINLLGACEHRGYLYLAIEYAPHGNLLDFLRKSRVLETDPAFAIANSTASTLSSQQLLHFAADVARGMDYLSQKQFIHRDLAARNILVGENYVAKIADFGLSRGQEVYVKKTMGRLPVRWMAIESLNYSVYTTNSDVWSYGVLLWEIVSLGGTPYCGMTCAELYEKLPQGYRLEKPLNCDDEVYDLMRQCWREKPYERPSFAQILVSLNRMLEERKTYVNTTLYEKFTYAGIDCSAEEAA
# Chain of rat Acetylcholinesterase (AChE), Ache (gene 83817) (P37136 whole entry, looked up): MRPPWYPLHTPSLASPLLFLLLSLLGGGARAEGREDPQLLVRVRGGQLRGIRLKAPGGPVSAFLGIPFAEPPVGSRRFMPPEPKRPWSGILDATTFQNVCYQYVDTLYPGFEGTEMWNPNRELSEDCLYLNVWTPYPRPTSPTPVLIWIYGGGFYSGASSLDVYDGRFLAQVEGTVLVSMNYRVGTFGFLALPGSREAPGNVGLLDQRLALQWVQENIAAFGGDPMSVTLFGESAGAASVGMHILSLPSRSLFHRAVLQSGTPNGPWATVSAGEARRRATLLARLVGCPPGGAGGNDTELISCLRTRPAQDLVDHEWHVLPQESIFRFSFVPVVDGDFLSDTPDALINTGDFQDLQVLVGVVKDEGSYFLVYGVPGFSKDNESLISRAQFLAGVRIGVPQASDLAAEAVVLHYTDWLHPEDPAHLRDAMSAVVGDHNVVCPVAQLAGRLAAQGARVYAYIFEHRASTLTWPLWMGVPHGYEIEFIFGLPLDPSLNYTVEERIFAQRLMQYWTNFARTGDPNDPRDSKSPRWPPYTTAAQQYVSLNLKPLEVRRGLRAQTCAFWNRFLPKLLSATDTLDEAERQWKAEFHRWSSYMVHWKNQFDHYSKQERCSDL
# Chain of rat Monoamine Oxidase, MAO-B, Central (MAOBC), Maob (gene 25750) (P19643 whole entry, looked up): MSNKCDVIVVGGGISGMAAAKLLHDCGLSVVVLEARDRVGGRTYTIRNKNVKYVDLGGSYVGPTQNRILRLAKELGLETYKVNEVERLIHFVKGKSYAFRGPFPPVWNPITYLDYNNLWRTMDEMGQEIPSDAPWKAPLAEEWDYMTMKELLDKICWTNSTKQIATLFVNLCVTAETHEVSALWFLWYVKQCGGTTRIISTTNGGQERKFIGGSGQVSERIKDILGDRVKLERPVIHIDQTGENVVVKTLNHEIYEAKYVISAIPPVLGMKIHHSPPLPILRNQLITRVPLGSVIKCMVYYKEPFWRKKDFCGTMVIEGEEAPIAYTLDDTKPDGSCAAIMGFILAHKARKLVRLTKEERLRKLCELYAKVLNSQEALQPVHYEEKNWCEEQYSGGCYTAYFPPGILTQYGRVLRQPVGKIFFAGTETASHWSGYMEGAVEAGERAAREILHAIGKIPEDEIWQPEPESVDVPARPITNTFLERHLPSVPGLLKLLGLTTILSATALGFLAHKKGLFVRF
# Chain of bovine Dopamine Receptor (DR), Non-selective Binding, DRD1 (gene 281125) (Q95136 whole entry, looked up): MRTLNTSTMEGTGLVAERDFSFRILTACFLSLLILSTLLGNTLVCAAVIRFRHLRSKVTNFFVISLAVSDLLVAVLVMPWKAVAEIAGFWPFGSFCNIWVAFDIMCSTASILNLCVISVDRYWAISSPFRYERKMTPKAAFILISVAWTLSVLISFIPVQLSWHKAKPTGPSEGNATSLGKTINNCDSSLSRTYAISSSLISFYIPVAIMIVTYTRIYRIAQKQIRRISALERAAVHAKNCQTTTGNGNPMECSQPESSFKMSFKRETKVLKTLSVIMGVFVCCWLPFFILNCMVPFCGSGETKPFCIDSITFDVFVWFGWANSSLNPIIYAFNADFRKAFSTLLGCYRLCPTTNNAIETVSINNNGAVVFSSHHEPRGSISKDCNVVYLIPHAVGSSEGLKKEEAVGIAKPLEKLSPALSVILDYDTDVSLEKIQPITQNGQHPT
smiles,measurement,setting,value
Oc1ccc2ccc3cccc4ccc1c2c34,AC50,[1],13.6 µM (active)
same,AC50,[2],25 µM (active)
same,AC50,[3],1.18 µM (active)
same,AC50,[4],0.255 µM (active)
ClC1=C(Cl)[C@]2(Cl)[C@H]3[C@H]([C@@H]4C=C[C@H]3C4)[C@@]1(Cl)C2(Cl)Cl,outcome,[5],inactive
CN(C)c1ccc(C(=O)c2ccc(N(C)C)cc2)cc1,outcome,[6],inactive
same,AC50,[7],13 µM (active)
same,AC50,[3],7.24 µM (active)
same,AC50,[8],7.63 µM (active)
same,AC50,[9],25.2 µM (active)
same,AC50,[4],5.33 µM (active)
O=C(N[C@H](c1ccccc1)[C@@H]1CN2CCC1CC2)c1c(Cl)ccc(C(F)(F)F)c1Cl,outcome,[6],inactive
same,AC50,[3],50.6 µM (active)
same,AC50,[10],29.1 µM (active)
same,AC50,[4],37.5 µM (active)
CCOC(=O)[C@]1(c2ccccc2)Oc2ccccc2[C@@H]1N,AC50,[6],4.37 µM (active)
same,outcome,[11],inactive
same,AC50,[12],17.2 µM (active)
same,outcome,[13],inactive
same,AC50,[8],10.2 µM (active)
same,AC50,[10],1.04 µM (active)
CC(C)(C)C(O)(CCc1ccc(Cl)cc1)Cn1cncn1 (stereo not drawn),outcome,[14],inactive
same,outcome,[1],inactive
COC(=O)Nc1nc2ccccc2[nH]1,outcome,[5],inactive
Cc1ccc([N+](=O)[O-])cc1,outcome,[7],inactive
CNC(=O)Oc1cccc2c1OC(C)(C)C2,outcome,[5],inactive
same,AC50,[12],0.464 µM (active)
CCNS(=O)(=O)C(F)(F)C(F)(F)C(F)(F)C(F)(F)C(F)(F)C(F)(F)C(F)(F)C(F)(F)F,outcome,[14],inactive
same,outcome,[15],inactive
same,outcome,[1],inactive
same,outcome,[11],inactive
same,outcome,[5],inactive
Nc1ccc([N+](=O)[O-])cc1,outcome,[6],inactive
same,AC50,[3],16.7 µM (active)
same,AC50,[4],36.3 µM (active)
Clc1ccc(C(c2ccc(Cl)cc2)C(Cl)(Cl)Cl)cc1,outcome,[5],inactive
CN(C)C(=O)Nc1ccc(Cl)cc1,outcome,[6],inactive
same,outcome,[12],inactive
same,AC50,[4],25 µM (active)
Clc1ccc(C(c2ccc(Cl)cc2)C(Cl)Cl)cc1,outcome,[5],inactive
ClCCOCCCl,outcome,[14],inactive
same,outcome,[9],inactive
CC(C)(OOC(C)(C)c1ccccc1)c1ccccc1,outcome,[5],inactive
CC(C)(O)c1cnn2c(-c3ccc(F)c(-c4c(F)cccc4C#N)c3)cnc2n1,AC50,[6],0.362 µM (active)
same,outcome,[16],inactive
same,outcome,[3],inactive
same,outcome,[8],inactive
c1ccc(NNc2ccccc2)cc1,outcome,[5],inactive
same,AC50,[9],2.46 µM (active)
Clc1ccc(Cl)c(Cl)c1,outcome,[5],inactive
O=C(Oc1ccc(Br)cc1)N1CCN2CCC1CC2,outcome,[1],inactive
CCCCC(CC)COC(=O)c1ccc(C(=O)OCC(CC)CCCC)c(C(=O)OCC(CC)CCCC)c1 (stereo not drawn),outcome,[1],inactive
Nc1ccc(N=Nc2ccccc2)cc1,outcome,[6],inactive
same,AC50,[3],18.3 µM (active)
same,AC50,[8],25 µM (active)
same,AC50,[9],4.49 µM (active)
same,AC50,[4],10.6 µM (active)
same,AC50,[17],25 µM (active)
